From the supplement of paper PMC10849652
The full data set covers some 7,900 targets. This sample favours those with a hit. About 0.6% of all pairs of compound and target were hits. Values without a mark were called inactive.

target: ZDHHC7 isoform 2 (UniProt Q9NXF8); experiment: log2 fold change, soluble protein after heating vs DMSO (PISA); higher = thermal stabilisation; K562 cells, 10 uM, 30 min; active = over 0.2 and 3.5 SD of the protein, either way, in both replicates (recomputed)
In short: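 K562 cells at 2×10^6 cells/mL were treated for 30 min with 10 μM compound, and aliquots were heated for 3 min over 48°C-58°C before pooling. Extraction used PBS with 0.5% NP-40 at 4°C, and soluble protein was the supernatant after 21,000xg for 90 min, measured by TMTpro 16plex LC-MS/MS with channel sums equalised. Thermal stability values, relative to control samples and from duplicates, are log2 fold changes.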

Chain of ZDHHC7 isoform 2 (Q9NXF8 whole entry, looked up, canonical isoform): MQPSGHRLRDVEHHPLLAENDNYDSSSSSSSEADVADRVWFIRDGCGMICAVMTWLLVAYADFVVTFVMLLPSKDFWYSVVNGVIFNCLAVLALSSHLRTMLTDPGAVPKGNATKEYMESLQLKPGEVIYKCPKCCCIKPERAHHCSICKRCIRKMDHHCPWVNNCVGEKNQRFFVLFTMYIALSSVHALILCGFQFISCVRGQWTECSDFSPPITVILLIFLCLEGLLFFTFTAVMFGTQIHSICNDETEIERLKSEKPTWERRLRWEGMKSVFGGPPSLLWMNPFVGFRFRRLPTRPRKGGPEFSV

| Compound | log2 fold change |
| --- | --- |
| Cn1cncc1[C@@](N)(c1ccc(Cl)cc1)c1ccc2c(c1)c(-c1cccc(Cl)c1)cc(=O)n2C [tipifarnib] | -0.047 |
| CN1CCC(CNc2ccc3ncc(-c4cccc(OC(F)(F)F)c4)n3n2)CC1 | -0.415 (active) |
| Cc1cc(Nc2cc(CN3CCOCC3)c3nc(C)c(Cc4ccc(Cl)cc4F)n3n2)n[nH]1 [gandotinib] | 0.034 |
| CC[C@@H]1C(=O)N(C)c2cnc(Nc3ccc(C(=O)NC4CCN(C)CC4)cc3OC)nc2N1C1CCCC1 | 0.083 |
| CCCS(=O)(=O)Nc1ccc(F)c(C(=O)c2c[nH]c3ncc(-c4ccc(Cl)cc4)cc23)c1F [vemurafenib] | -0.016 |
| CS(=O)(=O)CCNCc1ccc(-c2ccc3ncnc(Nc4ccc(OCc5cccc(F)c5)c(Cl)c4)c3c2)o1 [lapatinib] | 0.034 |
| c1cc(OCCN2CCCCC2)cc(-c2n[nH]c3ccc(-c4nnc[nH]4)cc23)c1 | -0.191 |
| COC(=O)N[C@@H](C)CNc1nccc(-c2cn(C(C)C)nc2-c2cc(Cl)cc(NS(C)(=O)=O)c2F)n1 [encorafenib] | -0.043 |
| CNCc1ccc(-c2[nH]c3cc(F)cc4c3c2CCNC4=O)cc1 [rucaparib] | -0.067 |
| CC[C@@H]1C(=O)N(C)c2cnc(Nc3ccc(C(=O)N[C@H]4CC[C@H](N5CCN(CC6CC6)CC5)CC4)cc3OC)nc2N1C(C)C [volasertib] | -0.059 |
| CNC(=O)c1ccc(Nc2ncc(C(F)(F)F)c(NCc3nccnc3N(C)S(C)(=O)=O)n2)cc1 [defactinib] | 0.001 |
| COc1cc2nc(-c3cc(F)ccc3O)nc(N[C@@H]3CNC[C@H]3C(C)(C)O)c2cc1OC | -0.012 |
| NCC(=O)Nc1ccc(-n2nc(C(F)(F)F)cc2-c2ccc3c(ccc4ccccc43)c2)cc1 | -0.056 |
| CCn1cc(-c2ccnc3[nH]c(-c4cccc(CN(C)C)c4)cc23)c(-c2ccc(NC(=O)N(C)C)cc2)n1 | -0.363 |
| O=C(CCCCCCNC(=O)c1cnc(N(c2ccccc2)c2ccccc2Cl)nc1)NO [citarinostat] | -0.037 |
| COC(=O)[C@H](CCSC)NC(=O)c1ccc(NC[C@@H](N)CS)cc1-c1ccccc1 | 0.019 |
| CN(C)CC(=O)Nc1ccc2[nH]c(=O)c3ccccc3c2c1 | 0.057 |
| Cc1cccc(CC(=O)N2CCc3c2ccc(-c2cn(C)c4ncnc(N)c24)c3F)n1 | -0.06 |
